According to PubChem BioAssay AID1159580 (chemical genetic matrix, 2015):
Several values for one entry are separate records, joined by “and”; a condition that tells them apart may be missing. Identical values can stand only once. In all, about 5,500 compounds went through this assay and about 2,000 (36%) were called active. Another 18% or so got no clear call; they are omitted. Rule as the data show it: active = normalized growth mostly below about 0.91 (no sharp cut-off); inconclusive = no clear call, values can overlap the other calls; inactive = mostly above about 0.92. The list shows a part of the results.

Test: chemical genetic growth profiling, strain panel (AID 1159580);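 also: tested at 20 µM; growth read once vehicle control cultures reached saturation at 30 °C; 1 = growth at the plate median or of vehicle wells; lower values mean less growth of the strain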
Settings: S. cerevisiae deletion strains, growth OD

Measured: normalized growth

CN[C@@H]1[C@@H](O[C@H]2O[C@H](CO)[C@@H](N)[C@H](O)[C@H]2O)O[C@H]2C[C@@H](N)[C@H](O[C@H]3[C@H](O)[C@@H](O)[C@H](N)C[C@@H]3N)O[C@@H]2[C@@H]1O
active: locus YDR137W, strain rgp1, active compounds read low 0.702
inactive: locus YAL013W, strain DEP1, active compounds read low 1.01 | locus YAL021C, strain ccr4, active compounds read low 1.01 | locus YAL026C, strain drs2, active compounds read low 0.995 | locus YAL030W, strain snc1, active compounds read low 1.01 | locus YBL061C, strain skt5, active compounds read low 1 | locus YBR009C, strain hhf1, active compounds read low 1.01 | locus YBR021W, strain FUR4, active compounds read low 1.01 | locus YBR023C, strain chs3, active compounds read low 1.01 | locus YBR171W, strain sec66, active compounds read low 1.01 | locus YBR229C, strain ROT2, active compounds read low 1.02 | locus YBR231C, strain swc5, active compounds read low 1.02 | locus YBR279W, strain paf1, active compounds read low 1 | locus YCL011C, strain gbp2, active compounds read low 1.01 | locus YCL016C, strain dcc1, active compounds read low 0.994 | locus YCL029C, strain bik1, active compounds read low 1.01 | locus YCL069W, strain vba3, active compounds read low 1.02 | locus YCR088W, strain abp1, active compounds read low 1.01 | locus YDL005C, strain med2, active compounds read low 0.995 | locus YDL035C, strain GPR1, active compounds read low 1.03 | locus YDL074C, strain BRE1, active compounds read low 0.984 | locus YDL101C, strain DUN1, active compounds read low 1 | locus YDL134C, strain PPH21, active compounds read low 0.999 | locus YDL185W, strain tfp1, active compounds read low 0.992 | locus YDL192W, strain arf1, active compounds read low 1.01 | locus YDR001C, strain nth1, active compounds read low 1.01 | locus YDR069C, strain doa4, active compounds read low 1.03 | locus YDR101C, strain arx1, active compounds read low 1.01 | locus YDR150W, strain NUM1, active compounds read low 1.01 | locus YDR159W, strain sac3, active compounds read low 1.02 | locus YDR162C, strain NBP2, active compounds read low 1 | locus YDR195W, strain ref2 1.01 | locus YDR297W, strain sur2, active compounds read low 1.01 | locus YDR318W, strain mcm21, active compounds read low 1.03 | locus YDR334W, strain swr1, active compounds read low 0.993 | locus YDR335W, strain msn5, active compounds read low 1.01 | locus YDR388W, active compounds read low 1.02 | locus YDR392W, strain spt3, active compounds read low 0.921 | locus YDR502C, strain sam2, active compounds read low 0.982 | locus YEL003W, strain gim4, active compounds read low 1 | locus YEL037C, strain rad23, active compounds read low 1 | locus YEL061C, strain CIN8 (second series), active compounds read low 0.999 | locus YEL061C, strain CIN8, active compounds read low 1.01 | locus YER015W, strain faa2, active compounds read low 1.02 | locus YER016W, strain bim1, active compounds read low 1.01 | locus YER110C, active compounds read low 1.01 | locus YER111C, strain swi4, active compounds read low 1.01 | locus YER155C, strain BEM2 (second series), active compounds read low 0.936 | locus YER155C, strain BEM2, active compounds read low 1.01 | locus YER167W, strain BCK2, active compounds read low 1.03 | locus YFR010W, strain ubp6, active compounds read low 1.02 | locus YGL078C, strain dbp3, active compounds read low 1 | locus YGL086W, strain mad1, active compounds read low 1.01 | locus YGL167C, strain pmr1, active compounds read low 1.01 | locus YGL173C, strain kem1, active compounds read low 1.01 | locus YGL227W, strain vid30, active compounds read low 0.998 | locus YGL240W, strain doc1, active compounds read low 1.01 | locus YGL248W, strain PDE1, active compounds read low 1 | locus YGL253W, strain hxk2, active compounds read low 1 | locus YGR078C, strain PAC10, active compounds read low 0.99 | locus YGR135W, strain pre9, active compounds read low 0.978 | locus YGR229C, strain SMI1, active compounds read low 1.01 | locus YGR252W, strain gcn5, active compounds read low 0.989 | locus YHR013C, strain ard1, active compounds read low 1.07 | locus YHR027C, strain rpn1, active compounds read low 1 | locus YHR030C, strain SLT2, active compounds read low 1.01 and 0.961 | locus YHR079C, strain IRE1 (second series), active compounds read low 0.998 | locus YHR079C, strain IRE1, active compounds read low 0.962 | locus YHR094C, strain hxt1, active compounds read low 1.01 | locus YHR129C, strain ARP1, active compounds read low 1.01 | locus YHR142W, strain chs7, active compounds read low 0.977 | locus YHR200W, strain rpn10, active compounds read low 1 | locus YIL066C, strain RNR3, active compounds read low 1.01 | locus YIL073C, strain SPO22, active compounds read low 1.04 | locus YIL125W, strain kgd1, active compounds read low 1 | locus YIR030C, strain dcg1, active compounds read low 1 | locus YJL092W, strain hpr5, active compounds read low 1.01 | locus YJL095W, strain BCK1 (second series), active compounds read low 1.01 | locus YJL095W, strain BCK1, active compounds read low 0.987 and 0.964 | locus YJL115W, strain asf1, active compounds read low 0.991 | locus YJL129C, strain trk1, active compounds read low 1.01 | locus YJL134W, strain LCB3, active compounds read low 1.01 | locus YJL154C, strain vps35, active compounds read low 1.01 | locus YJL164C, strain tpk1, active compounds read low 0.975 | locus YJL166W, strain qcr8, active compounds read low 1.03 | locus YJL168C, strain set2, active compounds read low 1 | locus YJL187C, strain SWE1 (second series), active compounds read low 0.995 | locus YJL187C, strain SWE1, active compounds read low 1.01 | locus YJR043C, strain POL32, active compounds read low 1.03 | locus YJR066W, strain TOR1, active compounds read low 0.911 | locus YJR075W, strain HOC1, active compounds read low 0.977
